Compound activity: PubChem BioAssay, National Center for Advancing Translational Sciences (NCATS)
Hits are enriched below; roughly 3% of the tested compounds scored in any of these assays.
TrxR1 substrate = substrates of rat thioredoxin reductase 1; Potency, µM (top dose mostly 114 µM), without a hit: top-dose activity change, negative = substrate turnover; actives 0.01% (n = 390,000); purified TrxR1 substrate turnover, NADPH consumption readout; O89049; further: on the % scale 0 is the no-effect control and ±100 the full control effect; nearly all actives have a fitted effect of over 50% in size
Target sequence (O89049 whole entry, looked up): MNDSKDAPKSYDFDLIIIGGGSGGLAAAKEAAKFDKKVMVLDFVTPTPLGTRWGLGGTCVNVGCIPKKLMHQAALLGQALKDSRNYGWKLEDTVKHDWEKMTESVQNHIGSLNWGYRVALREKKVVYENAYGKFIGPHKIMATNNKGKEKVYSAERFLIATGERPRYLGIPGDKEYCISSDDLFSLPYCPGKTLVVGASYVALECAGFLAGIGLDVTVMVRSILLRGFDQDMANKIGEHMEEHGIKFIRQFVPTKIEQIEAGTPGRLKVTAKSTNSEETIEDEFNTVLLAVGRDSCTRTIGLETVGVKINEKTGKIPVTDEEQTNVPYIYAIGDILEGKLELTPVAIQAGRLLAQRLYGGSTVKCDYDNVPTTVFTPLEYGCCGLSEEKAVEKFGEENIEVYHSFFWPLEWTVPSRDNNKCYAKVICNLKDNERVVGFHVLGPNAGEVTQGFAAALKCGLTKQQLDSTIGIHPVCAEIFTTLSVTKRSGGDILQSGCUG
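Rat TrxR1, dispensed at 90 nM, was prereduced with 400 uM NADPH (final) for 5 min at ~22 deg C, then incubated with compound 15 min before 400 uM selenite. A first-read NADPH fluorescence drop versus no-compound background flagged substrates.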
Nrf2 inh = blocks Nrf2 signaling; AID 504444; Potency, µM (highest dose often 46 µM), inactives show top-dose activity change, negative = inhibition, hits mostly inhibitors; actives 2.1% (n = 360,000); A549 ARE-Fluc reporter, luciferase luminescence, 18-24 h; further: on the % scale 0 is the no-effect control and ±100 the full control effect; nearly all actives have a fitted effect of over 60% in size
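Reporter: ARE-Fluc in A549. Exposure: 18-24 h, 37 °C, 5% CO2, 5% FBS OPTI-MEM. Readouts: fluorescent cytotoxicity (CellTiter-Fluor), then luminescent Nrf2 signal after BugLite.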
GALK inhibitor = galactokinase (human) inhibition | AID 1868 | actives 0.007% (n = 270,000) | Potency, µM (top dose mostly 57.5 µM), inactives show at the top dose activity change, negative = inhibition, actives largely listed as inhibitors | Purified GALK, Kinase-Glo residual ATP luminescence | P51570; further: on the % scale 0 is the no-effect control and ±100 the full control effect
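Luminescence from leftover ATP (Ultra-Glo luciferase/luciferin) served as read-out after a 1 h room-temperature reaction of 5 nM GALK with 35 uM ATP and 100 uM galactose.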
A549 viability = counter-screen for Nrf2 inhibitors: cytotoxicity in A549 cells; A549 ARE-Fluc cells, CellTiter-Fluor viability, 18-24 h; Potency, µM (series often up to 46 µM), for the others: top-dose activity change, negative = cytotoxicity, hits mostly inhibitors; actives 0.16% (n = 390,000); further: on the % scale 0 is the no-effect control and ±100 the full control effect
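Cytotoxicity counterscreen: CellTiter-Fluor fluorescence was measured in A549 ARE_Fluc cells after 18-24 h of compound exposure in a concentration series. The subsequent BugLite luminescent read reports ARE-luciferase activity.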
rTrxR1 inhibitor = rat TrxR1 inhibition; O89049; recombinant rTrxR1, NADPH fluorescence consumption, selenite substrate; Potency, µM (top dose mostly 114 µM), inactives show top-dose activity change, negative = inhibition, hits mostly inhibitors; actives 1% (n = 390,000); further: on the % scale 0 is the no-effect control and ±100 the full control effect; nearly all actives have a fitted effect of over 65% in size
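Rat TrxR1 (90 nM in the dispensed reagent) was pre-reduced with 400 uM NADPH for 5 min at room temperature, then incubated with compound for 15 min. After 400 uM selenite was added, NADPH fluorescence (Ex 340/Em 450 nm) was followed for 8 min.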
Nrf2 activator = activates Nrf2 signaling; AID 624171; Potency, µM (titrated, usually from 46.1 µM), for the others: at the top dose activation, hits mostly activators; AREc32 ARE-luciferase reporter (MCF7-derived line), luminescence, 24 h; actives 0.31% (n = 410,000); further: % of control where 0% means no effect; nearly all actives have a fitted effect of over 65% in size
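AREc32 cells carrying an ARE-driven firefly luciferase, 1000 cells/well in OPTI-MEM with 5% FBS, dosed after overnight attachment and incubated 24 hr at 37 deg C. Steady-Glo luminescence read after 30 min at RT.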
* marks the source's active call; other numbers are inactive results; ? = inconclusive; . = no result shown; [ ] = remark or other dose. The call rests on the fitted dose curve; in most records, active means well fitted curve in the direction sought with a large enough effect; inconclusive means small, poorly fitted or top-dose-only effect, or another doubt; inactive means no such curve, though single readings can be large; an effect the other way counts as inactive or inconclusive. Potency means the concentration at half of the fitted maximal effect.

SMILES	TrxR1 substrate	Nrf2 inh	GALK inhibitor	A549 viability	rTrxR1 inhibitor	Nrf2 activator
CCN(CC)c1ccc2c(C)c(Cl)c(=O)oc2c1	46.1%	7.4%	-1.3%	?	-15.5%	2.8%
CCn1c(SCc2nc(-c3ccc(OC)c(OC)c3)no2)nnc1-c1cccs1	2.6%	20.6µM*	1.7%	-14.2%	7.7%	4.1%
COc1cccc(/C=N/NC(N)=S)c1OCc1cccc(Cl)c1	-4.5%[57.1 µM]	16.4µM*	0.6%	-19.9%	-2.6%[57.1 µM]	2.6%
Cn1c(=O)n(C)c2cc([N+](=O)[O-])c(N3CCN(C(=O)c4cccc(F)c4)CC3)cc21	4.8%[57.1 µM]	9.2µM*	10.1%	-9.7%	33.5%[57.1 µM]	5.7%
COc1ccc(-c2noc(-c3cccs3)n2)cc1OC	11.9%[57.1 µM]	?	-2.1%	0.5%	-95.9%	?
COc1cc(NC(=O)C(OC(=O)CNC(=O)c2ccccc2)c2ccccc2)c(OC)cc1Cl (configuration not stated)	.	7.5%	.	6.9%	.	.
Cc1ccc(NC2=C/C(=N/S(=O)(=O)c3cccs3)c3ccccc3C2=O)cc1	2.1%	?	2.3%	?	11.1%	-3.1%
CNC(=O)C1CCC(Cn2c(=O)c3sccc3n(CC(=O)Nc3ccc(C)cc3C)c2=O)CC1 (configuration not stated)	0.2%[57.1 µM]	?	.	2.9%	2.6%[57.1 µM]	0.7%
CCCC1Cc2c(sc3ncnc(N)c23)CO1 (configuration not stated)	39.3%	-10.5%	-0.2%	-4.7%	50.1µM*	9.8%
CCN1CCN(C(c2ccc(SC)cc2)c2c(O)cc(C)n(CCOC)c2=O)CC1 (configuration not stated)	4.0%[57.1 µM]	.	.	16.3%	25.1µM*	2.1%
CC(C)OC(=O)c1c(-c2ccccc2)c(-c2ccccc2)nn(C)c1=O	5.4%[0.457 µM]	9.2µM*	.	-4.2%	6.9%	3.9%
C/C=C\C=C/C(=O)Nc1cccc(C2=NOC3(C2)C[C@H](C(N)=O)N(C(=O)CC)C3)c1 (some centres not stated)	-3.2%[57.1 µM]	4.6%	-2.1%	0.8%	14.1µM*	0.0%
CC(=O)N1c2ccc(S(=O)(=O)N3CCC(C(=O)Nc4cccc(F)c4)CC3)cc2CC1C (configuration not stated)	1.6%	16.4µM*	0.6%	-8.7%	12.8%	2.0%
O=C(O)/C=C/c1cc(F)c(S(=O)(=O)N2CCN(S(=O)(=O)c3ccc4c(c3)OCCO4)CC2)cc1F	.	6.0%	.	1.7%	.	.
COc1ccc(Cl)cc1C(Nc1cccnc1)c1ccc2cccnc2c1O (configuration not stated)	3.1%[57.1 µM]	?	-0.6%	-6.2%	3.98µM*	?
O=C1/C(=C\c2ccco2)NC(=S)N1c1ccccc1	-3.9%	?	1.5%	-5.3%	?	8.91µM*
COc1ccc2cc(CN(CCO)C(=O)c3ccccc3F)c(=O)[nH]c2c1	18.8%[57.1 µM]	5.5%	-4.5%	-0.4%	1.1%[57.1 µM]	0.5%
CCOc1c(Br)cc(C2CC(=O)Nc3cc4c(cc32)OCO4)cc1OC (configuration not stated)	-10.5%	20.6µM*	.	0.7%	-11.4%	-0.2%
COC(=O)c1sccc1S(=O)(=O)N(CC(=O)Nc1cc(F)ccc1F)c1ccc(C)c(C)c1	2.9%[57.1 µM]	?	.	-0.9%	12.8%[57.1 µM]	11.8%
COc1ccc(CNC(=O)C2CCCN(S(=O)(=O)N(C)c3ccc(F)cc3)C2)cc1OC (configuration not stated)	-4.9%	23.1µM*	.	-2.8%	6.7%	0.3%
COc1cccc(-c2nc(CSCC(=O)NCCc3ccc(Cl)cc3)c(C)o2)c1	-11.3%	?	.	-13.4%	-3.1%	0.1%
CC(=O)N1/C(=C/c2ccc(N(C)C)cc2)C(=O)c2ccccc21	-5.1%	10.7%	-1.2%	9.4%	39.8µM*	?
CCOC(=O)c1c(C)[nH]c(C(=O)OCC(=O)Nc2ccc(Cl)cn2)c1C	-3.9%	-7.2%	.	9.4%	4.5%	-0.7%
CCC(C(=O)Nc1ccccc1OC)n1c(C(=O)OC)cc2sc(Cl)cc21 (configuration not stated)	-6.9%	4.7%	.	11.7%	6.8%	14.1%
O=C(CSc1nccc(-c2cccs2)n1)Nc1cccc(Cl)c1	1.2%[57.1 µM]	?	-4.2%	-4.3%	8.7%[57.1 µM]	?
SMILES	TrxR1 substrate	Nrf2 inh	GALK inhibitor	A549 viability	rTrxR1 inhibitor	Nrf2 activator
CCC(=O)NCCc1nc2cc(NC(=O)c3cccc(Br)c3)ccc2n1C	-6.3%[57.1 µM]	.	.	-1.5%	6.3%[57.1 µM]	-0.7%
O=C(Nc1nc(-c2ccc(S(=O)(=O)N3CCCC3)cc2)cs1)c1cccs1	7.6%[57.1 µM]	.	0.3%	-15.5%	17.9%[57.1 µM]	3.7%
CCC(C(=O)Nc1ccc(C)c(Cl)c1)n1c(=O)c(-c2ccccc2NC(C)=O)nc2ccccc21 (configuration not stated)	-1.5%	19.2%	.	7.3%	6.2%	-1.2%
O=C(CCS(=O)(=O)c1ccccc1)N1CCCc2ccccc21	-0.1%	1.1%	-2.0%	0.0%	70.8µM*	6.1%
CCC(=O)OCOc1ccc(/C=C2/CCC(CN(C)C)C2=O)cc1 (configuration not stated)	-13.2%	-4.4%	.	-1.2%	1.12µM*	?
Cc1sc2nc(C3CC3)nc(SCC(=O)N3CC(=O)Nc4ccccc43)c2c1C	4.8%	7.31µM*	-3.9%	-19.9%	15.4%	1.5%
O=C(O)C[C@@H]1C(=O)O[C@@H]2C(COC(=O)c3cc(O)c(O)c(O)c3)O[C@@H](OC(=O)c3cc(O)c(O)c(O)c3)[C@@H](OC(=O)c3cc(O)c(O)c4c3[C@H]1[C@H](O)C(=O)O4)[C@H]2OC(=O)c1cc(O)c(O)c(O)c1 (some centres not stated)	.	.	14.1µM*	.	.	.
O=C(Nc1ccc([N+](=O)[O-])cc1Cl)c1cc(Br)ccc1O	4.4%	?	.	-6.1%	16.3%	.
COc1ccc(OC(C)C(=O)NCc2nc(-c3cccc(C)c3)no2)cc1 (configuration not stated)	2.5%	-21.3%	.	0.3%	17.6%	3.3%
O=C(CCNc1ccccc1)c1cccc([N+](=O)[O-])c1	3.2%	-5.5%	0.2%	0.9%	1.58µM*	?
CCOC(=O)C(C)(C)Sc1ncnc2nc[nH]c12	11.0%	1.3%	-3.1%	-4.0%	22.8%	-0.1%
COc1ccccc1NC(=O)c1ccc(-n2ccnc2)c([N+](=O)[O-])c1	-20.9%[57.1 µM]	?	-1.8%	3.8%	12.5%[57.1 µM]	-0.5%
CCOC(=O)C(NC(=O)CCl)(Nc1sc(C)c(CC)c1C#N)C(F)(F)F (configuration not stated)	-5.8%	-9.4%	1.6%	0.6%	56.2µM*	?
COC(=O)C1=C(C)N(c2cccc3ccccc23)C(=O)C1	0.4%	13.4%	-0.3%	-0.1%	25.1µM*	?
Cc1ccc(C(C)C)c(OCC(=O)Nc2ccc3c(c2)nc(CCNC(=O)c2ccco2)n3C)c1	0.4%	11.3%	.	-1.6%	4.2%	-0.7%
CCOc1ccc(CNC(=O)C2CCCN(S(=O)(=O)N(C)c3ccc(F)cc3)C2)cc1OC (configuration not stated)	-1.9%	?	.	-12.9%	3.8%	1.0%
COC(=O)C1=C(C)N(c2cc(Cl)cc(Cl)c2)C(=O)C1	-0.2%	9.2µM*	0.4%	-15.0%	?	?
